Assay outcomes from PubChem BioAssay.
In the library only some 1.2% were active in any assay of this set; here they are far more common.
TLR9-MyD88 inh – inhibitors of human TLR9-MyD88 binding. Q9NR96+Q99836. CHO BLA complementation TLR9-MyD88, CCF4 FRET ratio. inhibition, % at 4.98 µM. hit rate 0.21% among 340,000. AID 504734;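 active = inhibition above the mean over all tested compounds plus 3 SD, cut at about 21% in these data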;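 note: 0% = DMSO only wells and 100% = clavulanate BLA inhibitor control wells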
ABHD5 PLIN5 PPI – ABHD5-PLIN5 protein interaction inhibition; Q00G26+Q8WTS1; Split G. princeps luciferase complementation, luminescence, 4 h; inhibition, % at 4 µM; hit rate 0.78% among 360,000; AID 602281;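 active = inhibition above the mean inhibition across every tested compound plus 3 SD, cut at about 22% in these data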;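 note: 0% = DMSO only wells and the 100% control is not disclosed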
NOD2 RIPK2 PPI – blocks binding of human NOD2 to RIPK2; O43353; inhibition, % at 4.98 µM; hit rate 0.38% among 360,000; AID 624267; CHO BLA complementation NOD2-RIPK2, CCF4 ratio; in the data active = inhibition above about 21%;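 note: 0% = vehicle only and 100% = reference blocker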
TLR4-MyD88 BLA – inhibitors of human TLR4-MyD88 binding; HeLa CL3-4 TLR4/MyD88 BLA complementation, FRET ratio; inhibition, % at 8.4 µM; hit rate 0.18% among 200,000; O00206+Q99836; in the data active = inhibition above about 25%;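 note: 0% = vehicle and 100% = reference inhibitor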
TLR9-MyD88 conf – TLR9-MyD88 interaction inhibition, confirmation; shares compounds with TLR9-MyD88 inh; CHO TLR9/MyD88 BLA complementation, CCF4 FRET ratio; inhibition, % at 4.98 µM; hit rate 51% among 680; AID 540250;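 active = mean inhibition across three repeats above about 21% taken from the earlier screen, limit read from the data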;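 note: blue over green emission ratio reports constitutive TLR9 MyD88 association via BLA complementation; 0% = DMSO vehicle wells and 100% = clavulanate BLA inhibitor wells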
BLA counter-1 – non-selective beta-lactamase inhibitors in TLR9-MyD88 counter-screen; shares compounds with TLR9-MyD88 inh; CHO-BLA cells, CCF4 FRET ratio, BLA reporter; inhibition, % at 4.98 µM; hit rate 7% among 680; AID 540251;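 active = mean inhibition above a 50% cutoff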;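 note: counterscreen of TLR9-MyD88 hits on CMV-driven BLA in CHO-K1 cells; 0% = DMSO alone and 100% = clavulanate blocking BLA; higher means less blue over green ratio so more BLA blockade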
TLR9 CHO cytotox – counter-screen for TLR9-MyD88 inhibitors: cytotoxicity in CHO cells; shares compounds with TLR9-MyD88 inh; luminescence; inhibition, % at 4.98 µM; hit rate 39% among 680; AID 588336; in the data active = inhibition above about 11%
ABHD5-PLIN5 conf – ABHD5-PLIN5 interaction inhibition, confirmed | shares compounds with ABHD5 PLIN5 PPI | biochemical ABHD5-PLIN5 interaction, luminescence | inhibition, % at 4 µM | hit rate 67% among 2,200 | AID 651612; in the data active = inhibition above about 23%;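 note: 0% = DMSO vehicle wells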
HNF4 split-luc – counter-screen for ABHD5-PLIN5 inhibitors: HNF4 split-luciferase; HNF4 dimerization, luminescence, biochemical; AID 651674; hit rate 77% among 2,200; shares compounds with ABHD5 PLIN5 PPI; inhibition, % at 4 µM;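 active = mean inhibition across replicate wells exceeding the computed hit threshold, cut at about 13% in these data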;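 note: light from luciferase halves that rejoin when HNF4 fusion proteins dimerize; 0% = DMSO only wells and the 100% control is not given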
NOD2-RIPK2 conf – confirmation of human NOD2-RIPK2 interaction inhibitors; hit rate 70% among 1,200; shares compounds with NOD2 RIPK2 PPI; AID 624370; CHO cells, NOD2-RIPK2 BLA complementation, CCF4 FRET; inhibition, % at 4.98 µM;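 active = mean inhibition across replicates above a set limit taken from the earlier primary screen, cut at about 21% in these data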;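 note: 0% = DMSO-only wells and the high end = clavulanate BLA-blocked wells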
BLA counter-2 – NOD2-RIPK2 counterscreen BLA reporter activity. CHO BLA reporter, CCF4 FRET ratio. hit rate 57% among 1,200. shares compounds with NOD2 RIPK2 PPI. inhibition, % at 4.98 µM;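 active = mean inhibition above the low-control mean inhibition plus three low-control SD, cut at about 11% in these data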;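 note: 0% = DMSO only wells and 100% = clavulanate high control wells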
The depositor's hits bear a star; x = not tested or not shown.

SMILES | TLR9-MyD88 inh | ABHD5 PLIN5 PPI | NOD2 RIPK2 PPI | TLR4-MyD88 BLA | TLR9-MyD88 conf | BLA counter-1 | TLR9 CHO cytotox | ABHD5-PLIN5 conf | HNF4 split-luc | NOD2-RIPK2 conf | BLA counter-2
CCc1ccc(Nc2n[n+](-c3ccccc3)c(-c3c(Cl)cccc3Cl)s2)cc1 | 80* | 0 | 68* | x | 43* | 45 | 29* | x | x | 75* | 63*
O=c1c2ccccc2sn1-c1ccc(F)cc1 | 32* | 71* | 35* | x | 9 | 0 | 58* | x | x | 37* | 2
COc1ccc(NC(=S)N(Cc2cccnc2)Cc2cc3cc(OC)c(OC)cc3[nH]c2=O)cc1 | -11 | -1 | -11 | -5 | x | x | x | x | x | x | x
Cc1ccc2nc(-c3cccc(SC4CCCCC4)c3)c(NC3CCCCC3)n2c1 | 5 | 1 | -4 | x | x | x | x | x | x | x | x
O=C(CN1C(=O)S/C(=C\C=C\c2ccccc2)C1=O)N1CCCCC1 | 2 | 3 | -3 | x | x | x | x | x | x | x | x
C=CCn1c(Sc2ncc([N+](=O)[O-])s2)n[nH]c1=O | 32* | 4 | 63* | x | 44* | -2 | 99* | x | x | 77* | 15*
O=C(/C=C/Nc1ccccc1)c1ccccc1 | -7 | 0 | -5 | -6 | x | x | x | x | x | x | x
CS(=O)(=O)c1ncc(Cl)c(C(=O)Nc2ccc(OC(F)F)cc2)n1 | 42* | 75* | 73* | x | 45* | 41 | 97* | 89* | 103* | x | x
Cc1ccccc1-n1c(C)cc(/C=N/Nc2ccc([N+](=O)[O-])cn2)c1C | 37* | -4 | 28* | 24 | 21* | 25 | 10* | x | x | 38* | 40*
O=C(CCNC(=O)c1ccccc1Cl)Nc1ccc2c(c1)OCCO2 | 5 | 5 | -10 | x | x | x | x | x | x | x | x
CCOc1ccc(OCCNC(=O)c2cc(C3CC3)nc3c2cnn3C(C)C)cc1 | 6 | -11 | -6 | x | x | x | x | x | x | x | x
Cc1ccc(C2OCC(C)([N+](=O)[O-])CO2)cc1 (stereo not drawn) | -4 | 1 | 10 | x | x | x | x | x | x | x | x
COc1ccc(C(=O)/C(=C\c2ccco2)N2C=CC=CC2=C(C#N)C#N)cc1 | 28* | 80* | 85* | 6 | 19 | 9 | 96* | 97* | 102* | x | x
CS(=O)(=O)c1sc(C#N)c2c1C(=O)CC(c1ccccc1)C2 (stereo not drawn) | 58* | 57* | 99* | x | 53* | 38 | 100* | x | x | 94* | 36*
Fc1ccc(Br)cc1C1C=C(c2ccc(Br)cc2)Nc2ncnn21 (stereo not drawn) | 21* | -5 | 43* | 1 | 7 | 10 | 3 | x | x | 1 | 2
CC(C)(C)c1cc(C2=CSC3=NCCN23)cc(C(C)(C)C)c1O | 21* | 10 | 24* | x | 14 | 16 | 2 | x | x | 33* | 17*
Cc1sc2nc(SCC(=O)NCc3ccco3)n(C)c(=O)c2c1C | -4 | 5 | 0 | -4 | x | x | x | x | x | x | x
Cc1nc2nc(-c3ccc(F)cc3)cn2nc1C | -9 | -1 | 0 | x | x | x | x | x | x | x | x
Cc1ccc(OCC(O)CN2CCN(c3ccc(C)cc3)CC2)cc1 (stereo not drawn) | -6 | 5 | -3 | x | x | x | x | x | x | x | x
COC(=O)c1ccccc1NC(=O)CNCCc1ccc(OC)c(OC)c1 | -1 | -7 | -1 | x | x | x | x | x | x | x | x
